# Nrf2 activator – Nrf2 pathway activation | AREc32 ARE-luciferase reporter (MCF7-derived line), luminescence, 24 h | AID 624171 | Potency, µM (doses to about 46.1 µM), inactives show at the top dose activation, hits mostly activators | 410,000 compounds, 0.31% hits; also: % of control where 0% means no effect; nearly all actives have a fitted effect of over 65% in size
#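 Nrf2 activation is followed as ARE-luciferase induction in the AREc32 line after one day of compound treatment; luminescence is read with Steady-Glo.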
# ELG1 repair inh – inhibitors of ELG1-dependent DNA repair in HEK293T cells; HEK293T ELG1-luciferase reporter, luminescence, 16 h; DNA damage induced by 5-fluorouridine; Potency, µM (titrated, usually from 46.1 µM), inactives show at the highest dose activity change, negative = inhibition, actives largely listed as inhibitors; 330,000 compounds, 2.3% hits; also: % is scaled to controls: 0 for no effect and ±100 for the full control effect; nearly all actives have a fitted effect of over 55% in size
#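 Overnight (16 hr) co-exposure of 2,000 cells/well to 5-fluorouridine and compound at 37 °C preceded detection. Luciferase was quantified via ONE-Glo luminescence; loss of signal denotes inhibition.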
# mIDH1 inhibitor – blocks human mutant IDH1 R132H enzyme | 390,000 compounds, 0.093% hits | IDH1-R132H enzyme, NADPH consumption, diaphorase/resazurin fluorescence | O75874 | AID 602179 | Potency, µM (highest dose often 76.6 µM), for inactives: top-dose activity change, negative = inhibition, actives largely listed as inhibitors; also: % is scaled to controls: 0 for no effect and ±100 for the full control effect; nearly all actives have a fitted effect of over 65% in size
# Target sequence (O75874 whole entry R132H, stated change not applied): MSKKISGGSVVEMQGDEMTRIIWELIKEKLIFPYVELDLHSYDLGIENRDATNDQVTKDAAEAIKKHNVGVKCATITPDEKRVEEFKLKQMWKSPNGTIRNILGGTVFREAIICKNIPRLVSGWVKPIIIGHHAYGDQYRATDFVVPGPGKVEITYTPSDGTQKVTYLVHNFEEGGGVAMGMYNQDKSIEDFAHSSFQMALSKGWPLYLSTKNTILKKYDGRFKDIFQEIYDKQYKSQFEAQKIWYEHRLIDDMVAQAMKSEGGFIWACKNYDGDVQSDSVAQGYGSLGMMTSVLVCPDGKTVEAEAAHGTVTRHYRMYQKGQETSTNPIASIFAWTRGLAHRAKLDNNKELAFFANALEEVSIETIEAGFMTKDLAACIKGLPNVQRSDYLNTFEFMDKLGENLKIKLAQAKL
#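 IDH1-R132H (0.5 ug/mL dispensed) in pH 7.5 Tris buffer was preincubated 30 min with compound, then given a substrate mix of 0.016 mM NADPH and 2 mM alpha-KG for 80 min at room temperature; remaining NADPH was read by diaphorase/resazurin fluorescence.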
# A549 tox-1 – kills or reduces viability of A549 cells in Nrf2 counter-screen; Potency, µM (titrated, usually from 46 µM), without a hit: at the top dose activity change, negative = cytotoxicity, hits mostly inhibitors; 390,000 compounds, 0.16% hits; A549 ARE-Fluc cells, CellTiter-Fluor viability, 18-24 h; also: % is scaled to controls: 0 for no effect and ±100 for the full control effect
#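 Cytotoxicity counterscreen: CellTiter-Fluor fluorescence was measured in A549 ARE_Fluc cells after 18-24 h of compound exposure in a concentration series. The subsequent BugLite luminescent read reports ARE-luciferase activity.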
# Nrf2 inh – inhibitors of Nrf2 signaling. A549 ARE-Fluc reporter, luciferase luminescence, 18-24 h. Potency, µM (top dose mostly 46 µM), without a hit: at the highest dose activity change, negative = inhibition, hits mostly inhibitors. 360,000 compounds, 2.1% hits; also: % is scaled to controls: 0 for no effect and ±100 for the full control effect; nearly all actives have a fitted effect of over 60% in size
#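 Cells were seeded and rested 2 h, then exposed to compounds for 18-24 h. CellTiter-Fluor was read first as a viability measure. BugLite was added 15 min before the final luminescent read of ARE-luciferase activity in A549 cells.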
# FLuc counter 3 – counter-screen for Nrf2 inhibitors: firefly luciferase enzyme inhibition; Potency, µM (titrated, usually from 57.5 µM), without a hit: at the top dose activity change, negative = inhibition, usual class: inhibitors; shares compounds with Nrf2 inh; 1,400 compounds, 4% hits; purified firefly luciferase, luminescence inhibition; also: % is scaled to controls: 0 for no effect and ±100 for the full control effect; nearly all actives have a fitted effect of over 65% in size
# A549 tox-2 – toxic to A549 ARE-Fluc cells in Nrf2 counterscreen. shares compounds with Nrf2 inh. A549 ARE-Fluc cells, cytotoxicity counterscreen. 1,400 compounds, 2% hits. Potency, µM (titrated, usually from 46.1 µM), for inactives: at the top dose activity change, negative = cytotoxicity, hits mostly inhibitors;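 also: cells exposed to compounds for 18 to 24 hours; % is scaled to controls: 0 for no effect and ±100 for the full control effect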
# ARE-Fluc inh – confirmation of Nrf2 inhibitors in A549 ARE reporter cells | shares compounds with Nrf2 inh | A549 ARE-firefly luciferase reporter, luminescence | Potency, µM (top dose mostly 46.1 µM), for the others: top-dose activity change, negative = inhibition, usual class: inhibitors | 1,400 compounds, 74% hits | AID 720524; also: % is scaled to controls: 0 for no effect and ±100 for the full control effect; nearly all actives have a fitted effect of over 65% in size
# * marks the source's active call; other numbers are inactive results; ? = inconclusive; . = no result given; [ ] = dose if it differs, or a comment. Rows were chosen to be rich in hits. Some 3.8% of all compounds tested hit in one or more screens of this group. Calls follow the shape of the dose curve; as a rule, active = well fitted curve in the direction sought with a large enough effect; inconclusive = small, poorly fitted or top-dose-only effect, or another doubt; inactive = no such curve, though single readings can be large; an effect the other way counts as inactive or inconclusive. Potency is read from the fitted curve at half-maximal effect.
SMILES,Nrf2 activator,ELG1 repair inh,mIDH1 inhibitor,A549 tox-1,Nrf2 inh,FLuc counter 3,A549 tox-2,ARE-Fluc inh
O=C(CCCCCCCCCCC(=O)NCc1cccnc1)NCc1cccnc1,0%,3.7µM*,12%,-1%,?,4%,-6%,?
C[C@@H]1O[C@@H](O[C@@H]2C=C3CC[C@@H]4[C@@H](CC[C@]5(C)[C@H](c6ccc(=O)oc6)CC[C@@]45O)[C@@]3(C)CC2)[C@H](O)[C@H](O)[C@H]1O,.,.,.,.,.,2%,?,0.01µM*
C=CCSc1nnc(NC(=O)c2ccc(Cl)nc2)s1,2%,?,33%,-3%,-25%,.,.,.
COc1ccc(/C=C2\SC(=O)N(CCn3cnnn3)C2=O)cc1,4%,?,9%,1%,8%,.,.,.
C[C@]12CC[C@@H](O)CC1=CCC1C2CC[C@@]2(C)C1CC[C@@H]2N (stereo partly specified),2%,9%,13%,3%,?,.,.,.
CCOC(=O)c1ccc(N=C(CC)c2c(O)n(C)c(=O)n(C)c2=O)cc1,1%,-18%,5%,0%,-11%,.,.,.
COC(=O)c1ccc2ccn(CC(=O)NC(C)C)c2c1,0%,?,-4%,1%[1.84 µM],5%,.,.,.
O=C(Nc1ccc(OC(=O)N2CCCCC2)cc1)N1CCOCC1,-3%,-1%,8%,-3%,9.2µM*,-10%,-5%,5.2µM*
CCOc1ccc(OCC)c(NC(=O)CN2CCN(c3ccc(C)cc3C)CC2)c1,0%,?,4%,-4%,-1%,.,.,.
CCc1cc(=O)oc2c(C)c(OCC(=O)N3CCC[C@@H]3C(=O)O)ccc12,-1%,?,5%,5%,6%,.,.,.
O=C(CCS(=O)(=O)c1ccccc1)Nc1nnc(-c2ccco2)o1,?,11%,-1%,-4%,11%,.,.,.
COc1ccc(CC(=O)Nc2ccc(C#N)c(Cl)c2)cc1S(=O)(=O)N1CCOCC1,2%,-3%,1%,-6%,?,.,.,.
C/C(CC(=O)Nc1ccc(Cl)cn1)=N\NC(=O)Cc1cccs1,7%,?,0%,-5%,8%,.,.,.
C#CC(C)(CC)NC(=O)Cn1nnc(-c2ccc(OCc3ccccc3C)cc2)n1 (stereo unspecified),9%,.,-3%,-14%,?,.,.,.
COc1ccc2cc1Oc1ccc(cc1)C[C@H]1c3cc(c(OC)cc3CCN1C)Oc1c(OC)c(OC)cc3c1[C@@H](C2)N(C)CC3,11%,-7%,3%,-19%,6%,.,.,.
NC(=O)c1cn(C2OC(CO)C(O)C2O)c2ncnc(N)c12 (stereo unspecified),-2%,0.1µM*,0%,?,0.46µM*,2%,?,0.82µM*
Cc1cccc(Cc2cnc(NC(=O)c3ccc4c(c3)CC(c3ccccc3)OC4=O)s2)c1 (stereo unspecified),0%,.,-9%,-1%,?,.,.,.
COc1ccc(CC2C(=O)NC(C)C(=O)N(C)C3C(=O)N(C)C(Cc4ccc(O)c(c4)Oc4ccc(cc4)C3O)C(=O)NC(C)C(=O)NC(C)C(=O)N2C)cc1 (stereo unspecified),-2%,.,3%,?,1.3µM*,3%,?,0.41µM*
CC1=CC2OC3CC4OC(=O)C=CC=CC(C(C)O)OCC(O)C5(C)OC5C(=O)OCC2(CC1O)C4(C)C31CO1 (stereo unspecified),-2%,.,5%,.,0.41µM*,-2%,.,0.26µM*
COc1cc([C@@H]2c3cc4c(cc3[C@@H](O)C3COC(=O)C32)OCO4)cc(OC)c1O (stereo partly specified),.,.,.,-10%,?,.,.,.
COC(=O)C1=C(c2cccc(OCc3ccccc3)c2)C[C@@H]2CC[C@H]1N2C(=O)NCc1cc(C)oc1C(F)(F)F,3%,-18%,3%,-11%,?,3%,-17%,?
CC(=O)OC1CC(OC2C(O)CC(OC3C(O)CC(OC4CCC5(C)C(CCC6C5CC(O)C5(C)C(C7=CC(=O)OC7)CCC65O)C4)OC3C)OC2C)OC(C)C1OC1OC(CO)C(O)C(O)C1O (stereo unspecified),-3%,.,-8%,?,0.13µM*,1%,?,0.16µM*
CC1CCC(NC(=O)c2cc3c(=O)n(C)c4ccccc4c3n2C)CC1 (stereo unspecified),3%,?,3%,20%,3%,.,.,.
C[n+]1c2cc(N)ccc2cc2ccc(N)cc21,-2%,.,5%,?,1.5µM*,-13%,86%,1.6µM*
CC1CCOC(=O)C=CC=CC(=O)OC2CC3OC4C5OC5(C)C(O)CC4(COC(=O)C1O)C2(C)C31CO1 (stereo unspecified),-2%,.,1%,.,0.52µM*,4%,.,0.37µM*
SMILES,Nrf2 activator,ELG1 repair inh,mIDH1 inhibitor,A549 tox-1,Nrf2 inh,FLuc counter 3,A549 tox-2,ARE-Fluc inh
CCN(c1ccccc1)S(=O)(=O)c1ccc(NC(=O)c2cc(=O)c3ccccc3o2)cc1,0%,.,12%,-7%,?,.,.,.
CC12CC[C@H]3[C@@H](CCC4(O)C[C@H](O)CCC34/C=N/NC(=O)c3ccccc3[N+](=O)[O-])C1(O)CCC2C1=CC(=O)OC1 (stereo partly specified),0%,-27%,0%,?,4.6µM*,0%,?,7.3µM*
C[C@]12CC[C@H](O)C[C@H]1CC[C@@H]1[C@@H]2CC[C@]2(C)[C@@H](C3=CC(=O)OC3)CC[C@]12O,-2%,?,-8%,?,0.26µM*,3%,?,0.21µM*
C[C@H]1[C@@H](OS(=O)(=O)O)C[C@@H]2C[C@H]([C@@H](O)c3cc(=O)[nH]c(=O)[nH]3)NC3=NC[C@H]1N32,-3%,.,10%,-29%,0.65µM*,2%,.,0.23µM*
CC12CCC(O)CC1CCC1C2CCC2(C)C(C3=CC(=O)OC3)CCC12O (stereo unspecified),-1%,.,-1%,?,0.41µM*,1%,?,0.26µM*
Cc1ccc(F)cc1NC(=O)c1ccc(Cn2nc(N3CCN(c4ccccc4)CC3)ccc2=O)o1,0%,.,-9%,-5%,7.3µM*,-14%,-17%,12µM*

# Screening data as filed in PubChem BioAssay.
